{"source": "PubChem BioAssay AID2515", "about": "(National Center for Advancing Translational Sciences (NCATS), 2010)", "note": "Inconclusive results are not listed. A number with no mark means an inactive call. Active and inactive are the calls of the source. The call rests on the fitted dose curve; in most records, active means well fitted inhibition curve with a large enough effect; inconclusive means small, poorly fitted or top-dose-only effect; inactive means flat fitted curve, though single readings scatter.", "data": [{"target": "Luciferin 4-monooxygenase (Photinus pyralis) (UniProt P08659)", "sequence (P08659 whole entry, looked up, canonical isoform)": "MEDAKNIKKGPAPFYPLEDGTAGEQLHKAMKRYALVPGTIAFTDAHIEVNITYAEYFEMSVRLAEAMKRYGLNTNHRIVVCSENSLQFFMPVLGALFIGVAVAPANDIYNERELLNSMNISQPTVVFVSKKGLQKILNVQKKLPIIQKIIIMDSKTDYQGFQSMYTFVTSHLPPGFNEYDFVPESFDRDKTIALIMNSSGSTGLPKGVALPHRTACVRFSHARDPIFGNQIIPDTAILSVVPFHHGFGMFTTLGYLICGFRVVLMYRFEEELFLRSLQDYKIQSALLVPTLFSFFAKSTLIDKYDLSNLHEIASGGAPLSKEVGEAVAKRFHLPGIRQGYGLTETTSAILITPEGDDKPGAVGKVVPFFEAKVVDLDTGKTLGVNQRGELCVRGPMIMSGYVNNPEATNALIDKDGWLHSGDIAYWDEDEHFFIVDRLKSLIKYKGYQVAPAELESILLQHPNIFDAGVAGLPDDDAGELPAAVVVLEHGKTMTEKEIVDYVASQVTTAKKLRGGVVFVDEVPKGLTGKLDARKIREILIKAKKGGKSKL", "assay": "Counterscreen Assay for Enhancers of SMN2 Splice Variant Expression: Interaction with Luciferase Reporter for Probe SAR", "conditions": "purified firefly luciferase, luminescence inhibition; series mostly up to 51 µM; activity, negative = inhibition: at the top concentration", "from_the_text": "NIH Chemical Genomics Center [NCGC] NIH Molecular Libraries Probe Production centers Network [MLPCN] MLPCN Grant: R03 MH084179-01 Assay Submitter (PI): Elliot Androphy NCGC Assay Overview: Spinal muscular atrophy (SMA) is caused by insufficient levels of the survival motor neuron protein SMN. The SMN locus on chromosome 5q13 contains two inverted copies of SMN called SMN1 and SMN2 which are 99% identical at the amino acid level. SMN1 is a fully functional protein and SMN2 skips exon 7 90% of the time. Skipping of exon 7 produces non-functional protein product. 10% of the SMN2 protein includes exon 7 and is fully functional. In the SMA disease state, mutations in the SMN1 locus are the cause of the disease state. Because only 10% of SMN2 is of the fully functional form, it is not sufficient to overcome the deficiency produced by the loss of the SMN1 product. A therapy that either increases the amount of SMN2 product made increases the inclusion of exon 7 has been proposed for the treatment of SMA. We have designed an assay to identify small molecules that can increase the amount of functional SMN2 product by appending a luciferase reporter gene after the native SMN2 gene, such that inclusion of exon 7 in the expressed product places the luciferase sequence in frame, thus generating functional luciferase enzyme. One potential source of false positives in the primary screening assay is stabilization of the reporter luciferase via direct binding. This assay attempts to identify such compounds by screening directly for luciferase activity in the absence of the cellular system.\nNCGC Assay Protocol Summary: The primary screen utilizes a luciferase reporter gene assay, combining the promoter and splicing based cassettes in tandem with the major portion of the native SMN1 cDNA, and then transfected into HEK293 cells. Compounds that modulate luciferase signal presumably modulate expression of […]. In this assay, we utilize purified firefly luciferase in lieu of a cellular reporter to identify compounds interacting directly with luciferase in the primary screen. Sequence, Parameter, Value, Description (1) Reagent, 2.5 uL, Enzyme in buffer (note A) (2) Compound, 23 nL, From stock solutions (3) Time, 5 minutes, Room temp (4) Reagent#2.5 ul, Luciferase detection reagent (note B) (5) Detector, 1 sec integrate, Luminescent read on Viewlux (note C) Sigma enzyme (1 mg) considered to be MW 61,000 diluted in 357 ul assay buffer to 50 uM stock. A - Enzyme and buffer consists of 50 mM Tris-acetate pH 7.6, 10 mM Mg acetate 0.05% BSA, 0.01% Tween and 5 nM firefly luciferase B - Detection reagent = britelite plus diluted 1:10 in PBS C - Viewlux settings were 1 second integration medium sensitivity Keywords: Spinal muscular atrophy, SMA, SMN2, high throughput screening, MLSMR, MLPCN, NIH Roadmap, qHTS and NCGC", "units": {"activity, negative = inhibition": "%"}, "values": [{"compound": "NC(=O)C1CCN(c2nc(-c3cc4ccccc4o3)cs2)CC1", "Potency": "31.8 µM (active)"}, {"compound": "CS(=O)(=O)c1cccc(-c2csc(N3CCC(C(N)=O)CC3)n2)c1", "activity, negative = inhibition": -14}, {"compound": "NC(=O)C1CCN(c2nc(-c3ccccc3N)cs2)CC1", "activity, negative = inhibition": -14}, {"compound": "CN(C)C(=O)c1cccc(-c2csc(N3CCC(C(N)=O)CC3)n2)c1", "activity, negative = inhibition": -19.3}, {"compound": "CN(C)c1ccccc1-c1csc(N2CCC(C(N)=O)CC2)n1", "activity, negative = inhibition": -14}, {"compound": "NC(=O)C1CCN(c2nc(-c3ccccc3F)cs2)CC1", "Potency": "35.7 µM (active)"}, {"compound": "NC(=O)C1CCN(c2nc(-c3cccc(N)c3)cs2)CC1", "activity, negative = inhibition": -24.6}, {"compound": "NC(=O)C1CCN(c2nc(-c3ccc4c(c3)OCCO4)cs2)CC1", "Potency": "4.5 µM (active)"}, {"compound": "Cc1ccc(-c2csc(N3CCC(C(N)=O)CC3)n2)cc1", "Potency": "12.7 µM (active)"}, {"compound": "CN(C)c1cccc(-c2csc(N3CCC(C(N)=O)CC3)n2)c1", "Potency": "12.7 µM (active)"}, {"compound": "CS(=O)(=O)c1ccccc1-c1csc(N2CCC(C(N)=O)CC2)n1", "activity, negative = inhibition": -16.9}, {"compound": "NC(=O)C1CCN(c2nc(-c3cccnc3)cs2)CC1", "activity, negative = inhibition": -12.3}, {"compound": "Cc1noc(C)c1-c1csc(N2CCC(C(N)=O)CC2)n1", "activity, negative = inhibition": -12.3}, {"compound": "NC(=O)C1CCN(c2nc(-c3ccc4ccccc4c3)cs2)CC1", "Potency": "31.8 µM (active)"}, {"compound": "NC(=O)C1CCN(c2nc(-c3ccc(F)cc3)cs2)CC1", "Potency": "28.4 µM (active)"}, {"compound": "Cn1ccc2cc(-c3csc(N4CCC(C(N)=O)CC4)n3)ccc21", "Potency": "10.1 µM (active)"}, {"compound": "NC(=O)C1CCN(c2nc(-c3ccccc3C(F)(F)F)cs2)CC1", "activity, negative = inhibition": -15.8}, {"compound": "NC(=O)C1CCN(c2nc(-c3ccc(Br)cc3)cs2)CC1", "Potency": "40.1 µM (active)"}]}]}
